# Measurements as given in PubChem BioAssay (NCATS).
# Where “and” joins values, the source holds several entries; their conditions need not be identical. Equal entries are not always repeated. Records with an inconclusive call do not appear. Where a call stands in place of a potency, no number is given. Calls of active or inactive are those of the source. Unless noted, calls follow the shape of the dose curve; as a rule, active = well fitted curve in the direction sought with a large enough effect; inconclusive = small, poorly fitted or top-dose-only effect, or another doubt; inactive = no such curve, though single readings can be large; an effect the other way counts as inactive or inconclusive.
# Assays:
# [1] = qHTS for differential inhibitors of proliferation of Plasmodium falciparum line 7G8 (AID 1815);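 also: parasite growth measured after three days of incubation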; also: potency is read from the fitted curve at half-maximal effect
# [2] = qHTS for differential inhibitors of proliferation of Plasmodium falciparum line GB4 (AID 1816); details: Potency: Plasmodium falciparum GB4 proliferation inhibition;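 also: potency is read from the fitted curve at half-maximal effect; parasite growth measured after 72 h incubation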
# [3] = Confirmatory qHTS for VERO E6 Cytotoxicity Assay: Counterscreen for SARS-CoV-2 CPE Assay (AID 1508605; calls by dose curve; also: series mostly up to about 20 µM; nearly all actives have a fitted effect of over 60% in size)
# [4] = MultiTox-Fluor Cytotoxicity Assay - LYMP1-001 - Dead Cells (AID 946); also: potency is read from the fitted curve at half-maximal effect
# Summary of the method: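 Seed 2500 LYMP1-001 cells/well, incubate 5 hr at 37 C; add compound, 16 hr at 37 C; add MultiTox-Fluor reagent, 60 min RT; read dead-cell fluorescence Ex/Em=485/520. Normalize to DMSO and 15 uM tetraoctylammonium bromide.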
# [5] = Cell Viability - LYMP1-002 - Assay at 16 hr (AID 948)
# Summary of the method: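 Human lymphoblastoid cells (LYMP1-002), 2500/well, were preincubated 5 hr at 37 C, then exposed to compounds for 16 hr at 37 C in complete medium. Cellular ATP was read by CellTiter-Glo luminescence after 30 min at room temperature; AC50 from Hill fits.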
# [6] = Cell Viability - LYMP1-003 - Assay at 24 hr (AID 963)
# Summary of the method: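 Cells seeded at 2500/well, 5 hr at 37 C; compounds added; 24 hr at 37 C; CellTiter-Glo added, 30 min room temperature; luminescence read. Decrease in ATP taken as cytotoxicity, AC50 from Hill modelling.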
# [7] = Cell Viability - LYMP1-003 - Assay at 40 hr (AID 964); also: series mostly up to about 92 µM; nearly all actives have a fitted effect of over 60% in size
# Summary of the method: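 Cells were seeded at 2500 per well and incubated 5 hr at 37 C. Compounds were added across a concentration series and left 40 hr at 37 C. CellTiter-Glo was added for 30 min at room temperature before luminescence reading.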
# [8] = Cell Viability - LYMP2-015 (AID 971); also: nearly all actives have a fitted effect of over 55% in size
# Summary of the method: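 Luminescent ATP read-out (CellTiter-Glo) served as the viability measure after lymphoblastoid cells were exposed to compounds for 24 hours at 37 C. Concentration-response data were fitted with the Hill equation to give AC50.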
# [9] = Cell Viability - LYMP2-023 (AID 975);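 also: cellular ATP measured by luciferase luminescence as viability proxy; series mostly up to about 92 µM; nearly all actives have a fitted effect of over 55% in size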
# Summary of the method: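 2500 cells/well, 5 hr 37 C; cpd 24 hr 37 C; CellTiter-Glo, 30 min RT; luminescence. qHTS conc-response, Hill fit -> AC50. Pos ctrl tetraoctylammonium bromide.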
# [10] = Cell Viability - LYMP2-025 (AID 976); also: series mostly up to about 92 µM
# Summary of the method: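 Seed 2500 LYMP2-025 cells/well; 5 hr at 37 C; add compound; 24 hr at 37 C; add CellTiter-Glo; 30 min RT; read luminescence. AC50 from Hill-modelled concentration-response.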
# [11] = Cell Viability - LYMP2-002 (AID 977);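 also: series mostly up to about 92 µM; compound exposure lasted 24 h at 37 °C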
# Summary of the method: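 Human lymphoblastoid LYMP2-002 cells, 2500 per well, exposed to compounds for 24 h at 37 C in complete medium; viability read as intracellular ATP by CellTiter-Glo luminescence, AC50 from Hill fits.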
# [12] = Cell Viability - LYMP2-014 (AID 983); also: series mostly up to about 92 µM; nearly all actives have a fitted effect of over 50% in size
# Summary of the method: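 Luminescent ATP signal (CellTiter-Glo, 30 min at room temperature) serves as the viability read-out after 24 hr compound exposure at 37 C. Cells were seeded at 2500 per well and settled 5 hr beforehand.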
# [13] = molecular target: Estrogen receptor (Homo sapiens) (UniProt P03372); assay: qHTS assay for small molecule antagonists of estrogen receptor alpha signaling (AID 588513; active = well fitted curve in the direction sought with a large enough effect in the signal ratio, with a control signal flat, not every such curve was filed as active; the % refers to the signal ratio)
# Summary of the method: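 ER-alpha-UAS-bla GripTite HEK 293 cells in medium with 2% charcoal/dextran-treated FBS were preincubated 4 h at 37 C, dosed with compound (1:2 titration), stimulated with 0.5nM 17-beta-estradiol for 18 h, then read by CCF4 beta-lactamase fluorescence.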
# [14] = molecular target: Peroxisome proliferator-activated receptor gamma (Homo sapiens) (UniProt P37231); assay: qHTS assay for small molecule agonists of peroxisome proliferator-activated receptor gamma signaling (AID 588536; active = well fitted curve in the direction sought with a large enough effect in the signal ratio, with a control signal flat, not every such curve was filed as active; the % refers to the signal ratio)
# Summary of the method: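 Test agents, titrated, stimulated HEK293 UAS-bla cells overnight (16 h, 37 C). Substrate CCF4 was then added for two hours at room temperature before fluorescence reading.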
# [15] = molecular target: Peroxisome proliferator-activated receptor gamma (Homo sapiens) (UniProt P37231); assay: qHTS assay for small molecule antagonists of peroxisome proliferator-activated receptor gamma signaling (AID 588537; active = well fitted inhibition curve with a large enough effect in the signal ratio, with a control signal flat, not every such curve was filed as active; the % refers to the signal ratio;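 also: reporter cells co-stimulated with 50 nM rosiglitazone agonist during compound treatment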)
# Summary of the method: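 PPARγ-UAS-bla HEK293 cells (3000/well) in 1% charcoal/dextran-stripped FBS are treated with compound, then stimulated with 50 nM rosiglitazone for 16 h at 37 °C. Read-out is CCF4 β-lactamase fluorescence after 2 h at RT. IC50 comes from Hill fits normalised to rosiglitazone and DMSO.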
# [16] = molecular target: Vitamin D3 receptor (Homo sapiens) (UniProt P11473); assay: qHTS assay for small molecule antagonists of vitamin D receptor signaling (AID 588541; calls by dose curve;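 also: receptor activated by calcitriol during compound treatment; series mostly up to about 77 µM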)
# Summary of the method: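 VDR-UAS-bla HEK293T cells in 2% charcoal-stripped FBS were stimulated with 1-alpha,25-dihydroxyvitamin D3 (3 nM final) plus compound for 16 h at 37 C. The beta-lactamase CCF4 readout was normalized to 50 nM agonist and DMSO, and Hill fits gave IC50.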
# [17] = qHTS assay for small molecule antagonists of retinoid X receptor alpha signaling (AID 588546; active = well fitted inhibition curve with a large enough effect in the signal ratio, with a control signal flat, not every such curve was filed as active; the % refers to the signal ratio; also: potency is read from the fitted curve at half-maximal effect;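 as to max response: cells stimulated with 9-cis-retinoic acid as agonist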); details: HEK293T RXRa-UAS-bla, beta-lactamase ratio, antagonist mode; measured here: W530 green channel, cytotoxicity proxy
# Summary of the method: (§1)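 Beta-lactamase reporter inhibition, read as CCF4 fluorescence ratio (ex 405, em 460/530 nm) after 2 h at RT. HEK293T UAS-bla cells, 2500/well, were stimulated with 9-cis-RA at 500 or 100 nM final alongside test compound for 18 h at 37 C.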
# [18] = molecular target: Retinoic acid receptor RXR-alpha (Homo sapiens) (UniProt P19793); assay: as above; details: HEK293T RXRa-UAS-bla, beta-lactamase ratio, antagonist mode
# Summary of the method: as §1
# [19] = molecular target: Thyroid hormone receptor beta (Homo sapiens) (UniProt P10828); assay: qHTS assay for small molecule antagonists of thyroid hormone receptor beta signaling (AID 588547; active = well fitted inhibition curve with a large enough effect in the signal ratio, with a control signal flat, not every such curve was filed as active; the % refers to the signal ratio;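 also: cells stimulated with 0.4 nM T3 agonist during compound exposure; series mostly up to about 77 µM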); details: TR-UAS-bla HEK293, beta-lactamase ratio, antagonist mode, 18 h
# Summary of the method: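 TR-UAS-bla GripTite HEK293 cells in 2% charcoal/dextran FBS medium; compounds 0.59 nM to 92 uM with T3 at 0.4nM final, 18 h at 37 C. Beta-lactamase read by CCF4 fluorescence (460/530 nm); Hill fits gave IC50 and efficacy.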
# [20] = qHTS assay for small molecule disruptors of the mitochondrial membrane potential - 1 hr assay (AID 651754; calls by dose curve; also: nearly all actives have a fitted effect of over 35% in size; also: potency is read from the fitted curve at half-maximal effect)
# Summary of the method: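 HepG2, 2,000 cells/well, overnight attachment; cpd or DMSO 1 hr, 37C/5% CO2; Mito-MPS dye 30 min, 37C; fluorescence monomer (490/535) and aggregate (540/590).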
# Sequence of Thyroid hormone receptor beta (Homo sapiens) (P10828 whole entry, looked up): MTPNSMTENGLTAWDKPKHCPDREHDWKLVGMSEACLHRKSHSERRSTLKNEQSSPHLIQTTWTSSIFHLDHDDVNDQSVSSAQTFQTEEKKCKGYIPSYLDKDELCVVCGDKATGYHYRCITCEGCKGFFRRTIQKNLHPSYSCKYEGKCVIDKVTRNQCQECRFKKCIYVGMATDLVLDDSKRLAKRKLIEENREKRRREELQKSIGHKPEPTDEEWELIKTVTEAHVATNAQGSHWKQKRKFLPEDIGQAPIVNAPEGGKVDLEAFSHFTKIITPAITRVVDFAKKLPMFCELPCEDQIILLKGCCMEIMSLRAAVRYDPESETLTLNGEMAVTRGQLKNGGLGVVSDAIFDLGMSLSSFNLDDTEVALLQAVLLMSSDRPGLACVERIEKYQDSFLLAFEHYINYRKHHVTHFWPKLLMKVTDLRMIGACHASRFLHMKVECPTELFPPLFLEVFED
# Sequence of Vitamin D3 receptor (Homo sapiens) (P11473 whole entry, looked up): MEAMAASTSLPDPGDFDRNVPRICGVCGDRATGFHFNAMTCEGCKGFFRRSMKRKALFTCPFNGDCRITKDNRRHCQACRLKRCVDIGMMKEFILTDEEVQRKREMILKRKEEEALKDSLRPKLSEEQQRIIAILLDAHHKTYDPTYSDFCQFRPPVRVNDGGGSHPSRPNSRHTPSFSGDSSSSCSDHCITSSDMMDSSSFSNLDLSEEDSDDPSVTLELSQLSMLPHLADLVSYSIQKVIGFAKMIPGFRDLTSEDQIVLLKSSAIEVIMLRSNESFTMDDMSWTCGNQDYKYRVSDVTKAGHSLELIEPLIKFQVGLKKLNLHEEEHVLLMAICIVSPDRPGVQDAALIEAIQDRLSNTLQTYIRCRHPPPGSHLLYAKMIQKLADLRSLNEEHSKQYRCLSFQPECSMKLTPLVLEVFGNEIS
# Sequence of Peroxisome proliferator-activated receptor gamma (Homo sapiens) (P37231 whole entry, looked up): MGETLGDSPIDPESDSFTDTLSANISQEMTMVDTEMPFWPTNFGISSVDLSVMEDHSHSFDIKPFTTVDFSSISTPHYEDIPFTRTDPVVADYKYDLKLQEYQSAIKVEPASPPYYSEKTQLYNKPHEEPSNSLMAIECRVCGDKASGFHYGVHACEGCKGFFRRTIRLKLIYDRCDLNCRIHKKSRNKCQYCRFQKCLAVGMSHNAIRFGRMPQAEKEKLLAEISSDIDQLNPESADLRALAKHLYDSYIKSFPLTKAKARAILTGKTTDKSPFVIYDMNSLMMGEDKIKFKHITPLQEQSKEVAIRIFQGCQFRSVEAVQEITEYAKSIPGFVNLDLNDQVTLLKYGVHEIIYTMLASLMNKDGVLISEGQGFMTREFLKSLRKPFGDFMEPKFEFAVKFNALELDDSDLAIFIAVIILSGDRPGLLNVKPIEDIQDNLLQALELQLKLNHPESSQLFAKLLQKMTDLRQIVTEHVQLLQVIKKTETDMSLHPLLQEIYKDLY
# Sequence of Retinoic acid receptor RXR-alpha (Homo sapiens) (P19793 whole entry, looked up): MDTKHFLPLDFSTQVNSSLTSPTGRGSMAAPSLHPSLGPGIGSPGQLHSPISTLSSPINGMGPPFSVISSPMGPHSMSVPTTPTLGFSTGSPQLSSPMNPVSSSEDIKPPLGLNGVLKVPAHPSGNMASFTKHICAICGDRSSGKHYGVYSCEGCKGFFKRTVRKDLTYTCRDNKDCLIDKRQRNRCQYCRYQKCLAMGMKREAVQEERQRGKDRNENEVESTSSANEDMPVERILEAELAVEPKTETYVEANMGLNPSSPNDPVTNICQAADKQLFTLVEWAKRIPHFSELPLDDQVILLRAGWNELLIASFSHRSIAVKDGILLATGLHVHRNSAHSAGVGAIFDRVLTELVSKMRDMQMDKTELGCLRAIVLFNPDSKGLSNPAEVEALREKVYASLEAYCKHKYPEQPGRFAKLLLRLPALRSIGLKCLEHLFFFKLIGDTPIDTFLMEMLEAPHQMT
# Sequence of Estrogen receptor (Homo sapiens) (P03372 whole entry, looked up): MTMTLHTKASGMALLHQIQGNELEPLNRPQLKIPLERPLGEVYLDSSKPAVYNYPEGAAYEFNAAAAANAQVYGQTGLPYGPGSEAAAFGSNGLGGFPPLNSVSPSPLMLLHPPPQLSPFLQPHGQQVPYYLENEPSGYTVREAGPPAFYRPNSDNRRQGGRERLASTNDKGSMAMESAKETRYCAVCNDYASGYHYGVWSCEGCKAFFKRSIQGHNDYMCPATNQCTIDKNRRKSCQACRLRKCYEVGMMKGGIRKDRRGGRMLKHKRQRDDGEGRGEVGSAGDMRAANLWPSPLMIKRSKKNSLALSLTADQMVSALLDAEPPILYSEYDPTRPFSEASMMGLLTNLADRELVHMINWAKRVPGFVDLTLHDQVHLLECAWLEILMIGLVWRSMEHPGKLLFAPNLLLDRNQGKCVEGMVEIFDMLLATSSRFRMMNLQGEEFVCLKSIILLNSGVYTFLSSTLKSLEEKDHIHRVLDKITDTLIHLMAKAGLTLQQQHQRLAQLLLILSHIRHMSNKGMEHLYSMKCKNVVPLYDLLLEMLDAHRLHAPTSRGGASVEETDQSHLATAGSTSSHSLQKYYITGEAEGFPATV
smiles,measurement,setting,value
CN1C2CCC1CC(OC(=O)C(CO)c1ccccc1)C2 (stereo not given),Potency,[1],inactive
same,Potency,[2],8.91 µM (active)
Cc1cc(O)c2c(c1)O[C@@]1(C)CC[C@H]3C(C)(C)CCCC34CO[C@@H]2[C@H]41 (stereo not given in full),Potency,[3],inactive
CN(C)CCCN1c2ccccc2CCc2ccccc21,Potency,[3],inactive
Cc1ccccc1O,Potency,[4],inactive
same,outcome,[5],inactive
same,outcome,[6],inactive
same,Potency,[7],inactive
same,outcome,[8],inactive
same,outcome,[9],inactive
same,outcome,[10],inactive
same,outcome,[11],inactive
same,outcome,[12],inactive
same,Potency,[13],inactive
same,outcome,[14],inactive
same,Potency,[15],inactive
same,outcome,[16],inactive
same,max response,[17],-8.36% and -9.93%
same,max response,[18],-5.98% (inactive) and 4.44% (inactive)
same,activity change % (negative = inhibition),[19],-12.9% (inactive) and -0.275% (inactive)
same,Potency,[20],inactive
CC(=O)[C@H]1CC[C@H]2[C@@H]3CCC4=CC(=O)CC[C@]4(C)[C@H]3CC[C@]12C,Potency,[4],50.1 µM (active)
same,outcome,[5],inactive
same,outcome,[6],inactive
same,Potency,[7],inactive
same,outcome,[8],inactive
same,outcome,[9],inactive
same,outcome,[10],inactive
same,outcome,[11],inactive
same,outcome,[12],inactive
same,Potency,[1],8.91 µM (active)
same,Potency,[2],12.6 µM (active)
same,Potency,[13],inactive
same,outcome,[14],inactive
same,Potency,[15],inactive
same,outcome,[16],inactive
same,max response,[17],1.42%
same,Potency,[18],35.5 µM (active)
same,activity change % (negative = inhibition),[19],-26.1% (inactive)
same,Potency,[20],11.9 µM (active)
